Laboratory results taken from article PMC5700166.
Residue numbers refer to the chain shown, from its start.

Experiments:
Assay in all cases: protein-binding microarray (PBM); PBM: ~300 nM protein, 6 mM HEPES pH 7.8, 80 mM KCl, 0.5 mM EDTA, 0.5 mM EGTA, 6% glycerol, 35 ng/ul poly-dIdC, 1% milk, 1 h, room temperature; Ap Aiptasia and Nv Nematostella (sea anemones) / Co Capsaspora / Aq Amphimedon (sponge) / Dm Drosophila / Hu human; RHD is the Rel homology domain; high values mean tight binding
Conditions in all cases: dsDNA, one strand shown
[1] = molecular target: T1, GST-Ap-NF-kB RHD (Exaiptasia pallida (Aiptasia), UniProt A0A913YAJ5 2-422)
T1 sequence: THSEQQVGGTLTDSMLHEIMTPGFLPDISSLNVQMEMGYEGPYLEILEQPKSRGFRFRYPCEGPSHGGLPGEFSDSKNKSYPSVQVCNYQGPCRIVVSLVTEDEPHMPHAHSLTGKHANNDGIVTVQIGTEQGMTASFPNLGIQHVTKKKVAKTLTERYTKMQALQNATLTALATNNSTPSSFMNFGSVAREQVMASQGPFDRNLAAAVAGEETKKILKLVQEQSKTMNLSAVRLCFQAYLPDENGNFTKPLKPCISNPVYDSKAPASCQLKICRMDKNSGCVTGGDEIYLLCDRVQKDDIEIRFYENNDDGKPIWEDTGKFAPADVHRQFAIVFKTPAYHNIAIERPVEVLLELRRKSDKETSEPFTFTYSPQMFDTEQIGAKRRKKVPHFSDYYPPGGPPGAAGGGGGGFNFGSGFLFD

[2] = molecular target: T2, GST-Nv-NF-kB (Cys allele) (Nematostella vectensis, UniProt E5G601 2-411)
T2 sequence: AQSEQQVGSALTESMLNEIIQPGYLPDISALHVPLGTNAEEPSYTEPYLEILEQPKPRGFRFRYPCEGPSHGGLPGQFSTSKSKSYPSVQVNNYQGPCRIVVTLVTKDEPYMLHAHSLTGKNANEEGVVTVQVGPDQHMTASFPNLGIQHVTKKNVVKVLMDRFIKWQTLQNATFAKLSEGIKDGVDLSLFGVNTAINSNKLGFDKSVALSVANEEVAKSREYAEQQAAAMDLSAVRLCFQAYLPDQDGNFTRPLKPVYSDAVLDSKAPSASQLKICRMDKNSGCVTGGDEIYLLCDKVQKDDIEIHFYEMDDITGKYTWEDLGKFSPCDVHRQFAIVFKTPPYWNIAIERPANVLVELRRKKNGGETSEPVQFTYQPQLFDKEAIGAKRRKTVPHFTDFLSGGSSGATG

[3] = molecular target: T3, GST-Nv-NF-kB (Ser allele) (Nematostella vectensis, UniProt A7UNT2 2-411)
T3 sequence: T2 sequence with Q21R, C66S, S207N, E215Q, V217A, E225K, A268E, D399E

[4] = molecular target: T4, GST-Co-NF-kB (Capsaspora owczarzaki, UniProt F1ARL5 200-546)
T4 sequence: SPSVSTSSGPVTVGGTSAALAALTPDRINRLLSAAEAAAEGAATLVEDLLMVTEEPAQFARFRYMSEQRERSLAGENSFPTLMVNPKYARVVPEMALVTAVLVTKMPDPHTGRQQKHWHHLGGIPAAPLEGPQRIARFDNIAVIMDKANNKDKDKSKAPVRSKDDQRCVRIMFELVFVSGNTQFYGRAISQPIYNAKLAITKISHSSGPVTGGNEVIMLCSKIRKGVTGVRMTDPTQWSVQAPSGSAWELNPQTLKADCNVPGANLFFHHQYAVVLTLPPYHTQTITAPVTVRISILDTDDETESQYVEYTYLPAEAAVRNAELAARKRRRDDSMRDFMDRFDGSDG

[5] = molecular target: T5, GST-Dm-Relish (Drosophila melanogaster, UniProt Q94527 99-473)
T5 sequence: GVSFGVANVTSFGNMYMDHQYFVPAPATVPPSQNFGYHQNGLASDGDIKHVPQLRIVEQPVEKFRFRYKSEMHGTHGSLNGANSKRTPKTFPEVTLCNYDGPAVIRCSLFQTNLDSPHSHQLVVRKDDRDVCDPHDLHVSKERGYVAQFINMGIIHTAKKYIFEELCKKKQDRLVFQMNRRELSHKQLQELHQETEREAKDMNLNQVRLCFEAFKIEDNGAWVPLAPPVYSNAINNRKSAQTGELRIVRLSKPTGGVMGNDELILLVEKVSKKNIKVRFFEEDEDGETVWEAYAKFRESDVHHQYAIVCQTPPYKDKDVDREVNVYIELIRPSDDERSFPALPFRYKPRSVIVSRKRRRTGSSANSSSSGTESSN

[6] = molecular target: T6, GST-Aq-NF-kB (Amphimedon queenslandica, UniProt A9Y5G7 2-389)
T6 sequence: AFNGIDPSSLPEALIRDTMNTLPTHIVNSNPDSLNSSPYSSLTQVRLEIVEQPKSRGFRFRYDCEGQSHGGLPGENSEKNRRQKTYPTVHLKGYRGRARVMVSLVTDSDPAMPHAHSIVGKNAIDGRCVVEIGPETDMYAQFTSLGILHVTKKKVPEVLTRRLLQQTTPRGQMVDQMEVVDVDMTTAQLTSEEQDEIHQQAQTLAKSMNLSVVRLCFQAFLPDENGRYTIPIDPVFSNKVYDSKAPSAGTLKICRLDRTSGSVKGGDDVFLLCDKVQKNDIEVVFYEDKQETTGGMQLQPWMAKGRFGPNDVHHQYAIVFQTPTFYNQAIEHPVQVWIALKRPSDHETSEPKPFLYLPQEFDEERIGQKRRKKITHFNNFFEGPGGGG

[7] = molecular target: GST-Hu-p50 (Homo sapiens, UniProt P19838 7-356)
Sequence of GST-Hu-p50 (P19838 7-356): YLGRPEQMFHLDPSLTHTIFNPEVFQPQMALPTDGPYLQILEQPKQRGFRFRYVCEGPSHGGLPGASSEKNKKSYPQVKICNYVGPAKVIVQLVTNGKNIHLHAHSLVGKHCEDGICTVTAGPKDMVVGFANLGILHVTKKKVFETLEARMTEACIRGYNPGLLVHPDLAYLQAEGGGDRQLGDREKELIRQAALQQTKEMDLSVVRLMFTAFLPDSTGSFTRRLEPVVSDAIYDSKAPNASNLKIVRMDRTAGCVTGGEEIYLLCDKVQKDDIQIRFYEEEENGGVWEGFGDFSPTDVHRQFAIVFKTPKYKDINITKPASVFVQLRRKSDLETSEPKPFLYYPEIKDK

Row | Sequence | binding signal [1] [z-score] | binding signal [2] [z-score] | binding signal [3] [z-score] | binding signal [4] [z-score] | binding signal [5] [z-score] | binding signal [6] [z-score] | binding signal [7] [z-score]
1 | CCGATTAACATCAGGGGATTCTATGATGTTAATCGGGTCTTGATTCGCTTGACGCTGCTG | 8.9 | 9.25 | 11.1 | 3.26 | 7.72 | 6.2 | 6.98
2 | CCGATTAACATCAGGGAAAACAATGATGTTAATCGGGTCTTGATTCGCTTGACGCTGCTG | 3.05 | 4.96 | 6.37 | 5.48 | 1.47 | 3.34 | 3.66
3 | CCGATTAACATCAAAAATTCCCGTGATGTTAATCGGGTCTTGATTCGCTTGACGCTGCTG | 5.97 | 8.78 | 8.06 | 6.08 | 7.67 | 7.49 | 5.55
4 | CCGATTAACATCAAAAAAGCCCCTGATGTTAATCGGGTCTTGATTCGCTTGACGCTGCTG | 7.94 | 11.4 | 9.29 | 1.83 | 9.41 | 8.77 | 7.54
5 | CCGATTAACATCACGGGGGAAAATGATGTTAATCGGGTCTTGATTCGCTTGACGCTGCTG | 6.86 | 6.21 | 9.47 | 11.7 | 4.45 | 5.8 | 6.51
6 | CCGATTAACATCAGGGGGATCTATGATGTTAATCGGGTCTTGATTCGCTTGACGCTGCTG | 6.31 | 5.52 | 6.98 | 4.28 | 5.1 | 4.5 | 5.83
7 | CCGATTAACATCAAAATTCCCGCTGATGTTAATCGGGTCTTGATTCGCTTGACGCTGCTG | 4.49 | 5.99 | 5.62 | 5.23 | 5.76 | 5.51 | 4.41
8 | CCGATTAACATCAGGGGAACCCATGATGTTAATCGGGTCTTGATTCGCTTGACGCTGCTG | 7.48 | 5.77 | 6.55 | 4.47 | 8.55 | 4.7 | 4.58
9 | CCGATTAACATCAGACTTTTCCCTGATGTTAATCGGGTCTTGATTCGCTTGACGCTGCTG | 2.88 | 4.94 | 5.24 | 4.28 | 1.62 | 4.8 | 3.13
10 | CCGATTAACATCAGGGGGAATTATGATGTTAATCGGGTCTTGATTCGCTTGACGCTGCTG | 7.99 | 9.53 | 10.6 | 9.25 | 7.03 | 7 | 7.24
11 | CCGATTAACATCAGCATCCCCCCTGATGTTAATCGGGTCTTGATTCGCTTGACGCTGCTG | 5.21 | 4.99 | 4.67 | 4.85 | 4.52 | 4.67 | 5.05
12 | CCGATTAACATCAAGGGAAATTCTGATGTTAATCGGGTCTTGATTCGCTTGACGCTGCTG | 5.74 | 8.12 | 7.46 | 4.57 | 3.68 | 6.88 | 5.4
13 | CCGATTAACATCAATTCTCCCCCTGATGTTAATCGGGTCTTGATTCGCTTGACGCTGCTG | 6.48 | 6.19 | 8.64 | 10.7 | 3.06 | 5.16 | 6.9
14 | CCGATTAACATCAGGGGGTTTCATGATGTTAATCGGGTCTTGATTCGCTTGACGCTGCTG | 8.25 | 7.15 | 7.35 | 2.56 | 8.76 | 6.59 | 6.6
15 | CCGATTAACATCAAAATCCCCCCTGATGTTAATCGGGTCTTGATTCGCTTGACGCTGCTG | 10.4 | 9.21 | 10.9 | 8.91 | 9.53 | 8.11 | 7.61
16 | CCGATTAACATCAAATTCCCCCCTGATGTTAATCGGGTCTTGATTCGCTTGACGCTGCTG | 8.5 | 8.77 | 8.88 | 10.1 | 8.4 | 7.65 | 6.85
17 | CCGATTAACATCAAGAAATCCCCTGATGTTAATCGGGTCTTGATTCGCTTGACGCTGCTG | 9.62 | 11.5 | 12.5 | 4.27 | 9.61 | 7.7 | 7.69
18 | CCGATTAACATCAGGGGCGTTTATGATGTTAATCGGGTCTTGATTCGCTTGACGCTGCTG | 3.36 | 3.44 | 3.2 | 1.35 | 2.1 | 3.54 | 3.71
19 | CCGATTAACATCATAAATTCCCATGATGTTAATCGGGTCTTGATTCGCTTGACGCTGCTG | 2.62 | 5.12 | 5.22 | 3.32 | 5.06 | 3.71 | 4.37
20 | CCGATTAACATCAGGGAATTTGATGATGTTAATCGGGTCTTGATTCGCTTGACGCTGCTG | 3.63 | 4.8 | 5.71 | 3.17 | 2.77 | 3.69 | 3.22
21 | CCGATTAACATCAGGACATTCCCTGATGTTAATCGGGTCTTGATTCGCTTGACGCTGCTG | 2.97 | 4.82 | 2.96 | 1.36 | 3.89 | 6.9 | 3.21
22 | CCGATTAACATCAAAATTCCCTTTGATGTTAATCGGGTCTTGATTCGCTTGACGCTGCTG | 5.04 | 8.11 | 8.05 | 2.62 | 5.83 | 7.05 | 6.07
23 | CCGATTAACATCAAAAAATCCCGTGATGTTAATCGGGTCTTGATTCGCTTGACGCTGCTG | 5.57 | 6.22 | 5.2 | 2.99 | 8.31 | 6.71 | 4.97
24 | CCGATTAACATCAAAATGTCCCCTGATGTTAATCGGGTCTTGATTCGCTTGACGCTGCTG | 6.81 | 6.47 | 7.12 | 5.57 | 6.24 | 5.89 | 5.58
